# Screening data as filed in PubChem BioAssay.
# The list is not random: actives were taken first. Their share in the collection is about 6.7%.
# C diff HTS = blocks growth of Clostridium difficile; Clostridium difficile clinical isolate growth, OD600, 24 h; active compounds read low; growth activity, negative = inhibition, % at 16 µg/mL (by protocol); actives 0.25% (n = 86,000);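 active = mean growth activity at or below -80% and every replicate also at or below -80%; inconclusive = mean at or below -80% but some replicate above -80%; inactive = mean growth activity above -80%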;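 also: 0% = DMSO wells and -100% = levofloxacin 16 µg/mL wells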
# Pf Dd2 inh = P. falciparum Dd2 growth inhibition; SYBR Green, 72 h; active compounds read low; activity change, % at 10 µM; actives 2.3% (n = 94,000); AID 1159554; in the data active = activity change below about -80%; inconclusive = no clear call, values can overlap the other calls
# T cruzi growth-1 = T. cruzi proliferation inhibition. AID 624255. T. cruzi beta-gal in NIH3T3, GalScreen luminescence, 90 h. inhibition, % at 8.34 µM. actives 5.9% (n = 77,000);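 active = mean inhibition above about 93%, with at least 55% of replicates each passing it, limit read from the data, passing the limit was not always enough; inconclusive = only one of those two conditions holds; inactive = neither condition holds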
# T cruzi growth-2 = inhibitors of T. cruzi proliferation | shares compounds with T cruzi growth-1 | T. cruzi beta-gal in NIH3T3, GalScreen luminescence, 90 h | inhibition, % at 8.35 µM | actives 72% (n = 5,600) | AID 651739;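 active = mean replicate inhibition above about 95% and at least 55% of replicates individually reaching it, limit read from the data; inconclusive = only one of the two criteria is met; inactive = neither criterion is met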
# T cruzi growth-3 = Trypanosoma cruzi proliferation inhibition. shares compounds with T cruzi growth-1. T. cruzi beta-gal in NIH3T3, GalScreen luminescence, 90 h. inhibition, % at 2.09 µM. actives 21% (n = 5,600);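 active = mean inhibition above about 95%, with at least 55% of replicates also reaching it, limit read from the data; inconclusive = meets just one of the two conditions; inactive = meets neither condition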;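 also: plate controls were neutral control median for no effect and positive control median for full effect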
# 3T3 cytotox = cytotoxicity in mouse NIH/3T3 fibroblasts; cytotoxicity (signal decrease), % at 8.35 µM; actives 14% (n = 5,600); NIH/3T3 viability, CellTiter-Glo ATP luminescence, 90 h; AID 651742; shares compounds with T cruzi growth-1;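 active = mean signal decrease across replicates above about 35% based on untreated-well scatter, with enough replicates individually passing, limit read from the data; inconclusive = no rule stated though some were filed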;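 also: 0% = median of neutral control wells and 100% = median of positive control wells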
# 3T3 cytotox 2 = NIH/3T3 (mouse) viability loss; shares compounds with T cruzi growth-1; NIH/3T3 viability, CellTiter-Glo ATP luminescence, 90 h; inhibition, % at 24.9 µM; actives 56% (n = 5,600); AID 651744;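 active = mean loss of cell viability signal at or above a set limit, and enough replicates individually reaching it; inconclusive = meets only the mean limit or only the replicate share; inactive = meets neither condition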;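 also: 0% = median of neutral control wells and 100% = median of positive control wells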
# Starred values were filed as active, the others as inactive; u = inconclusive; x = no result given.
SMILES,C diff HTS,Pf Dd2 inh,T cruzi growth-1,T cruzi growth-2,T cruzi growth-3,3T3 cytotox,3T3 cytotox 2
CCCC(=O)Nc1ccc2c(c1)OC[C@@H](C)N(CCc1ccccc1)C[C@H](C)[C@H](OC)CN(C)C2=O,x,x,-3.8,x,x,x,x
C[C@@H]1CN([C@@H](C)CO)C(=O)Cc2cc(NC(=O)Nc3ccc(C(F)(F)F)cc3)ccc2O[C@@H]1CN(C)S(=O)(=O)c1cccs1,20.6,11.6,73.4,x,x,x,x
C[C@H](O)C#Cc1ccc([C@H]2[C@@H](CO)N3CCCCN(S(=O)(=O)Cc4ccccc4)C[C@H]23)cc1,9.2,0.9,37.2,x,x,x,x
COc1ccc(NC(=O)Nc2ccc3c(c2)C(=O)N([C@@H](C)CO)C[C@H](C)[C@H](CN(C)Cc2ccccc2)OCCCC[C@H](C)O3)cc1,-0.2,-53.0,90.1,x,x,x,x
C[C@@H]1CCCCO[C@H](CN(C)C(=O)c2ccccc2)[C@H](C)CN([C@@H](C)CO)C(=O)c2cc(NC(=O)Nc3cccc4ccccc34)ccc2O1,5.1,-29.2,96.3,x,x,x,x
CCCNC(=O)N1[C@H](CO)[C@@H](c2ccc(-c3ccccc3F)cc2)[C@@H]1C#N,1.2,-16.5,55.8,x,x,x,x
CCCC#Cc1ccc2c(c1)O[C@@H](CN(C)C(=O)C1CCC1)[C@@H](C)CN([C@H](C)CO)S2(=O)=O,4.6,-31.1,104.4*,109.6*,57.3,1.8,34.2*
C[C@H]1CN([C@@H](C)CO)C(=O)Cc2cc(NC(=O)C3CC3)ccc2O[C@@H]1CN(C)C(=O)Nc1cccc2ccccc12,-1.6,3.2,20.2,x,x,x,x
O=C(Nc1ccccc1F)N1CCCCN2[C@H](C1)[C@H](c1ccc(C#Cc3cccnc3)cc1)[C@@H]2CO,-4.1,-51.6,41.7,x,x,x,x
C[C@@H]1CCCCO[C@H](CN(C)C(=O)Cc2ccccc2)[C@@H](C)CN([C@@H](C)CO)C(=O)c2cc(N(C)C)ccc2O1,-5.9,-21.9,96.8*,45.7,27.3,-39.9,-13.4
COCC#Cc1ccc([C@@H]2[C@@H](CO)N3CCCCN(Cc4cncnc4)C[C@H]23)cc1,-4.5,30.4,102.8*,29.3,18.5,-13.3,64.7*
COc1ccc(C#Cc2ccc3c(c2)O[C@@H](CN(C)C(=O)NC2CCCCC2)[C@H](C)CN([C@@H](C)CO)S3(=O)=O)cc1,-9.6,-67.5,u,100.1*,98.6*,-30.0,-3.1
C[C@H]1CN([C@@H](C)CO)C(=O)c2cc(NC(=O)Nc3ccc4c(c3)OCO4)ccc2O[C@H]1CN(C)Cc1ccc(Cl)c(Cl)c1,x,43.3,-83.8,x,x,x,x
CCCC#Cc1ccc([C@H]2[C@H](CO)N3CCCCN(Cc4cccnc4)C[C@@H]23)cc1,-0.1,-59.2,115.1*,108.5*,68.8,-15.4,90.2*
C[C@H](CO)N1C[C@H](C)[C@@H](CN(C)Cc2ccc(C(F)(F)F)cc2)Oc2c(NC(=O)c3ccc(-c4nccs4)cc3)cccc2C1=O,x,-27.7,96.4,x,x,x,x
COc1ccccc1C#Cc1ccc2c(c1)O[C@@H](CN(C)Cc1cncnc1)[C@@H](C)CN([C@H](C)CO)S2(=O)=O,-3.1,-28.3,84.1,x,x,x,x
CC(C)CC#Cc1ccc([C@H]2[C@@H](CO)N3CCCCN(S(=O)(=O)Cc4ccccc4)C[C@H]23)cc1,7.0,-76.2,103.1*,98.2*,108.5*,27.6,107.7*
C[C@H]1CN([C@@H](C)CO)S(=O)(=O)c2ccc(C#CC3CC3)cc2O[C@@H]1CN(C)Cc1ccccc1,12.3,-43.3,111.3*,99.7*,92.5,-12.1,104.5*
C[C@H]1CN([C@@H](C)CO)C(=O)c2ccccc2-c2ccccc2CO[C@H]1CN(C)Cc1cccc(C(F)(F)F)c1,8.2,-78.7,x,x,x,x,x
COc1ccc(S(=O)(=O)N(C)C[C@@H]2Oc3cc(C#CC4CCCC4)ccc3S(=O)(=O)N([C@@H](C)CO)C[C@@H]2C)cc1,7.1,-74.7,66.8,x,x,x,x
CO[C@H]1CN(C)C(=O)c2ccc(NS(=O)(=O)c3cccc(F)c3)cc2OC[C@@H](C)N(Cc2cc(F)ccc2F)C[C@@H]1C,x,-7.2,x,x,x,x,x
C[C@@H]1CN([C@@H](C)CO)C(=O)c2cc(NC(=O)c3ccccc3)ccc2O[C@@H](C)CCCCO[C@H]1CN(C)Cc1ccc2c(c1)OCO2,-4.3,-78.0,x,x,x,x,x
